Columns and labels:
Details in all cases: concentration: 1 μM, replicates: in singlicate; n = 1
ADCK4 = test system: ADCK4
AKT1 = test system: AKT1
AKT2 = test system: AKT2
AKT3 = test system: AKT3
ALK = test system: ALK
AMPK-alpha1 = test system: T1, AMPK-alpha1
T1 construct: gene PRKAA1

AMPK-alpha2 = test system: T2, AMPK-alpha2
T2 construct: gene PRKAA2

ANKK1 = test system: ANKK1
ARK5 = test system: T3, ARK5
T3 construct: gene NUAK1

ASK1 = test system: T4, ASK1
T4 construct: gene MAP3K5

ASK2 = test system: T5, ASK2
T5 construct: gene MAP3K6

AURKA = test system: AURKA
AURKB = test system: AURKB
AURKC = test system: AURKC
AXL = test system: AXL
BIKE = test system: T6, BIKE
T6 construct: gene BMP2K

BLK = test system: BLK
BMPR1A = test system: BMPR1A
BMPR1B = test system: BMPR1B
BMPR2 = test system: BMPR2
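Also: KINOMEscan kinase panel screen.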

| Structure (SMILES) | %Inh (ADCK4) | %Inh (AKT1) | %Inh (AKT2) | %Inh (AKT3) | %Inh (ALK) | %Inh (AMPK-alpha1) | %Inh (AMPK-alpha2) | %Inh (ANKK1) | %Inh (ARK5) | %Inh (ASK1) | %Inh (ASK2) | %Inh (AURKA) | %Inh (AURKB) | %Inh (AURKC) | %Inh (AXL) | %Inh (BIKE) | %Inh (BLK) | %Inh (BMPR1A) | %Inh (BMPR1B) | %Inh (BMPR2) |
| --- | --- | --- | --- | --- | --- | --- | --- | --- | --- | --- | --- | --- | --- | --- | --- | --- | --- | --- | --- | --- |
| CCOc1nccc(-c2c(-c3ccc(F)cc3)ncn2C2CCNCC2)n1 [SB-249175] | 8% | 0% | 0% | 16% | 52% | 1% | 5% | 0% | 7% | 0% | 0% | 52% | 59% | 15% | 54% | 0% | 0% | 100% | 20% | 26% |
| CC(C)c1nc(-c2ccc(F)c(NS(=O)(=O)c3c(F)cccc3F)c2)c(-c2ccnc(Nc3ccc(N4CCOCC4)nc3)n2)s1 [GSK1804250] | 88% | 0% | 13% | 2% | 26% | 59% | 69% | 23% | 21% | 0% | 25% | 11% | 29% | 88% | 82% | 44% | 99.5% | 40% | 99.7% | 1% |
| Cc1cc(-c2c(-c3ccc(F)cc3)ncn2CCCN2CCOCC2)nc(N)n1 [SB-222517] | 0% | 16% | 0% | 23% | 0% | 10% | 27% | 0% | 0% | 0% | 14% | 28% | 39% | 3% | 0% | 0% | 8% | 20% | 0% | 35% |
| CN(C)CCNS(=O)(=O)c1ccc(-c2ccnc3[nH]ccc23)cc1 [GSK977620] | 0% | 57% | 18% | 75% | 50% | 53% | 43% | 0% | 39% | 0% | 23% | 2% | 57% | 85% | 93.1% | 82% | 6% | 0% | 0% | 0% |
| Cc1cccc(Nc2nc(N[C@H]3CCCC[C@H]3N)ncc2C(N)=O)c1.Cl [GSK986310] | 29% | 0% | 28% | 0% | 61% | 39% | 29% | 95.7% | 40% | 0% | 6% | 0% | 24% | 62% | 59% | 50% | 67% | 12% | 0% | 28% |
| CC(C)c1nc(-c2cccc(NS(=O)(=O)c3c(F)cccc3F)c2)c(-c2ccnc(Nc3ccc(N4CCOCC4)nc3)n2)s1.Cl [GSK1723980] | 100% | 0% | 11% | 0% | 19% | 74% | 91.4% | 5% | 1% | 0% | 20% | 41% | 42% | 50% | 74% | 19% | 99.8% | 67% | 99.7% | 0% |
| COc1cccc(NC(=O)NCCNc2ccnc(Nc3ccc(F)cc3)n2)c1 [GSK1379879] | 41% | 0% | 0% | 0% | 36% | 0% | 0% | 14% | 16% | 20% | 0% | 19% | 40% | 45% | 3% | 14% | 18% | 0% | 0% | 5% |
| CCn1c(-c2nonc2N)nc2c(-c3ccccc3)ncc(OCCCN)c21.O=C(O)C(F)(F)F.O=C(O)C(F)(F)F [GSK260205] | 26% | 72% | 75% | 74% | 25% | 0% | 0% | 0% | 0% | 0% | 0% | 0% | 36% | 0% | 0% | 8% | 20% | 0% | 0% | 2% |
| COc1ccc(NC(=O)c2ccoc2)cc1-c1ccc(C(=O)NCC2CC2)cc1 [GW810437] | 0% | 15% | 0% | 0% | 0% | 19% | 0% | 7% | 0% | 30% | 0% | 1% | 33% | 0% | 0% | 0% | 21% | 7% | 2% | 46% |
| O=C1NC(=O)C(c2ccccc2Cl)=C1Nc1cccc(Cl)c1 [SB-342409] | 0% | 0% | 100% | 0% | 41% | 0% | 11% | 0% | 14% | 8% | 0% | 0% | 22% | 0% | 0% | 15% | 2% | 0% | 0% | 0% |
| O=C(Nc1n[nH]c2nc(-c3cccc(O)c3)ccc12)C1CC1 [SB-711805] | 0% | 0% | 0% | 4% | 0% | 0% | 0% | 0% | 0% | 0% | 0% | 9% | 19% | 23% | 12% | 34% | 0% | 8% | 86% | 34% |
| CN1CCN(Cc2ccc(NC(=O)Nc3ccc(N(C)c4ccnc(Nc5ccc(CS(C)(=O)=O)cc5)n4)cc3)cc2)CC1.Cl [GW827654] | 34% | 0% | 0% | 0% | 47% | 34% | 34% | 80% | 8% | 0% | 4% | 99.9% | 99.7% | 98.5% | 99.3% | 93.2% | 94.1% | 44% | 96.2% | 87% |
| CC(C)NCC(Cc1ccccc1)NC(=O)c1cc(Br)c(-c2ccnc3[nH]ccc23)s1.Cl.Cl (stereo not shown) [GSK1383281] | 87% | 90% | 73% | 86% | 32% | 57% | 41% | 17% | 62% | 0% | 11% | 95.1% | 93.8% | 91.7% | 74% | 79% | 0% | 0% | 0% | 8% |
| COC(=O)Nc1nc2cc(Oc3ccc(NC(=O)Nc4cccc(SC)c4)cc3)ccc2[nH]1.Cl [GW697999] | 48% | 0% | 0% | 0% | 25% | 5% | 0% | 10% | 0% | 2% | 0% | 0% | 92.5% | 43% | 90.1% | 6% | 65% | 0% | 0% | 4% |
| Nc1ncnc2scc(-c3ccc(NC(=O)Cc4cc(F)ccc4F)cc3)c12.O=C(O)C(F)(F)F [SB-731254-M] | 3% | 0% | 0% | 9% | 18% | 18% | 11% | 49% | 2% | 10% | 21% | 53% | 98.6% | 45% | 36% | 7% | 36% | 22% | 10% | 0% |
| NCCC(NC(=O)c1cc(Br)c(-c2ccnc3[nH]ccc23)s1)c1ccccc1.O=C(O)C(F)(F)F.O=C(O)C(F)(F)F (stereo not shown) [GSK1307810] | 60% | 91.6% | 52% | 87% | 50% | 52% | 34% | 0% | 18% | 15% | 11% | 87% | 13% | 99.7% | 76% | 100% | 0% | 0% | 0% | 52% |
| Cl.O=C(Nc1ccc(Oc2ccc3[nH]c(NC(=O)c4ccco4)nc3c2)cc1)Nc1cc(C(F)(F)F)ccc1F [GW683134] | 0% | 0% | 12% | 0% | 27% | 0% | 16% | 1% | 12% | 0% | 0% | 0% | 92.6% | 50% | 96% | 15% | 54% | 0% | 0% | 0% |
| CCn1cnc2c(NCc3ccccc3)ncnc21 [SKF-96418] | 0% | 0% | 0% | 0% | 0% | 3% | 0% | 0% | 0% | 0% | 0% | 0% | 41% | 0% | 0% | 0% | 16% | 0% | 0% | 48% |
| CN(C)c1ncnc2nc[nH]c12 [SKF-31736] | 19% | 0% | 0% | 0% | 0% | 0% | 0% | 0% | 0% | 0% | 0% | 12% | 54% | 0% | 0% | 0% | 0% | 0% | 7% | 46% |
| COc1cccc2c(-c3ccncc3)c(-c3ccc(F)cc3)nn12 [GW468513] | 38% | 0% | 34% | 5% | 27% | 0% | 18% | 11% | 19% | 0% | 0% | 0% | 0% | 17% | 13% | 26% | 49% | 0% | 0% | 7% |

Source: publication PMC5540273 (PLoS ONE, 2017)
